The target of assay [1] is Retinoic acid receptor RXR-alpha (Homo sapiens) (UniProt P19793). In words: ATG_RXRa_TRANS: Attagene TRANS-FACTORIAL HepG2 Assay for human Retinoid X Receptor alpha (RXRa) (AID 2283012; active means hit-call score of the fitted dose curve at least 0.9, where 1 is the maximum). The method, boiled down:
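Chimeric NR-GAL4 trans-activation in HepG2, 24 h treatment; reporter transcripts quantified by fluorescence on capillary electrophoresis, analysed for upward change from DMSO.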

Assay [2] addresses human Retinoid X Receptor beta (RXRb), RXRB (gene 6257) (UniProt P28702). As to the kind of experiment: ATG_RXRb_TRANS: Attagene TRANS-FACTORIAL HepG2 Assay for human Retinoid X Receptor beta (RXRb) (AID 2283013; active means hit-call score of the fitted dose curve at least 0.9, where 1 is the maximum). The method, boiled down:
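After a 24 h incubation with test chemical, transfected HepG2 cells carrying NR-Gal4 fusions and GAL4-UAS reporter transcription units yield RNA whose reporter cDNA is FAM-labelled, HpaI-cut and sized by capillary electrophoresis; increases over DMSO are scored.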

Read-out in assay [3]: E-selectin (Homo sapiens) (UniProt P16581)
As to the kind of experiment: BSK_3C_Eselectin: BioMAP Diversity Plus: 3C Assay for Eselectin Biomarker Activity (AID 2283015).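 On outcome: cell surface E-selectin protein quantified by ELISA 24 h after dosing.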 The conditions noted are these: primary human endothelial cells (HUVEC); actives raise or lower the signal. The method, boiled down:
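Primary human umbilical vein endothelial cells (3C system), read 24 h after compound addition; E-selectin measured by ELISA. Bidirectional curve fitting against DMSO baseline; cytotoxicity by parallel SRB total-protein staining.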

Read-out in assay [4]: Interleukin-1 alpha (IL1a), IL1A (gene 3552)
In words: BSK_BE3C_IL1a: BioMAP Diversity Plus: BE3C Assay for Interleukin-1 alpha (IL1a) Biomarker Activity (AID 2283016). The conditions noted are these: primary human bronchial epithelial cells; actives raise or lower the signal. The method, boiled down:
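Measured in human lung primary bronchial epithelial cells: IL-1a by ELISA at 24 h after dosing, with bidirectional fitting against DMSO.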

Read-out in assay [5]: Monocyte Chemoattractant Protein-1 (MCP1), CCL2 (gene 6347)
As to the kind of experiment: BSK_3C_MCP1: BioMAP Diversity Plus: 3C Assay for Monocyte Chemoattractant Protein-1 (MCP1) Biomarker Activity (AID 2283017). The note with it: primary human endothelial cells (HUVEC); actives raise or lower the signal. In short, it runs like this: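 Human umbilical vein endothelial cells (3C system) exposed to chemicals for 24 h; MCP-1 quantified by ELISA against the DMSO baseline with bidirectional fitting, and parallel SRB staining used to assess cytotoxicity.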

Read-out in assay [6]: Monocyte Chemoattractant Protein-1 (MCP1), CCL2 (gene 6347)
As to the kind of experiment: BSK_4H_MCP1: BioMAP Diversity Plus: 4H Assay for Monocyte Chemoattractant Protein-1 (MCP1) Biomarker Activity (AID 2283018). The conditions noted are these: primary human endothelial cells (HUVEC); actives raise or lower the signal. In short, it runs like this: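 Primary human umbilical vein endothelium is exposed to chemical for 24 h before MCP-1 is assayed by ELISA. Concentration-response fitted bidirectionally relative to DMSO.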

Read-out in assay [7]: Human Leukocyte Antigen - DR isotype (HLADR), HLA-DRA (gene 3122)
As to the kind of experiment: BSK_3C_HLADR: BioMAP Diversity Plus: 3C Assay for Human Leukocyte Antigen - DR isotype (HLADR) Biomarker Activity (AID 2283019).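 On outcome: ELISA of cell-surface HLA-DR on HUVEC 24 h after dosing.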 The conditions noted are these: primary human endothelial cells (HUVEC); actives raise or lower the signal. The method, boiled down:
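HUVEC monoculture, HLA-DR measured by ELISA 24 h after chemical dosing. Fitted bidirectionally against DMSO baseline; parallel SRB staining assessed cytotoxicity, with 3C proliferation read by SRB at 48 h.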

Read-out in assay [8]: Interleukin-8 (IL8), CXCL8 (gene 3576)
In words: BSK_3C_IL8: BioMAP Diversity Plus: 3C Assay for Interleukin-8 (IL8) Biomarker Activity (AID 2283020). The conditions noted are these: primary human endothelial cells (HUVEC); actives raise or lower the signal. The method, boiled down:
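Using DMSO-treated wells as the baseline, bidirectional curve fitting was applied to ELISA-measured IL-8 from human umbilical vein endothelial cultures sampled 24 h after compound addition.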

Read-out in assay [9]: Monokine induced gamma interferon (MIG), CXCL9 (gene 4283)
In words: BSK_3C_MIG: BioMAP Diversity Plus: 3C Assay for Monokine induced gamma interferon (MIG) Biomarker Activity (AID 2283021).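 On AC50: MIG protein level measured by immunoassay in the treated endothelial cultures.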 The conditions noted are these: primary human endothelial cells (HUVEC); actives raise or lower the signal. The method, boiled down:
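ELISA-measured MIG in dosed HUVEC 3C cultures at 24 h, analysed by bidirectional fitting with DMSO defining baseline activity.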

Assay [10] deals with human Thyroid Receptor alpha (THRa1), THRA (gene 7067) (UniProt P10827). As to the kind of experiment: ATG_THRa1_TRANS: Attagene TRANS-FACTORIAL HepG2 Assay for human Thyroid Receptor alpha (THRa1) (AID 2283014; active means hit-call score of the fitted dose curve at least 0.9, where 1 is the maximum). The method, boiled down: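 HepG2 cells transiently transfected with chimeric NR-Gal4 and GAL4-UAS reporter units, dosed 24 h. Reporter mRNA quantified by RT-PCR, fluorescent labeling, HpaI digestion and capillary electrophoresis; gain-of-signal fit versus DMSO.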
Chain of human Thyroid Receptor alpha (THRa1), THRA (gene 7067) (P10827 whole entry, looked up, the tested form may be a part): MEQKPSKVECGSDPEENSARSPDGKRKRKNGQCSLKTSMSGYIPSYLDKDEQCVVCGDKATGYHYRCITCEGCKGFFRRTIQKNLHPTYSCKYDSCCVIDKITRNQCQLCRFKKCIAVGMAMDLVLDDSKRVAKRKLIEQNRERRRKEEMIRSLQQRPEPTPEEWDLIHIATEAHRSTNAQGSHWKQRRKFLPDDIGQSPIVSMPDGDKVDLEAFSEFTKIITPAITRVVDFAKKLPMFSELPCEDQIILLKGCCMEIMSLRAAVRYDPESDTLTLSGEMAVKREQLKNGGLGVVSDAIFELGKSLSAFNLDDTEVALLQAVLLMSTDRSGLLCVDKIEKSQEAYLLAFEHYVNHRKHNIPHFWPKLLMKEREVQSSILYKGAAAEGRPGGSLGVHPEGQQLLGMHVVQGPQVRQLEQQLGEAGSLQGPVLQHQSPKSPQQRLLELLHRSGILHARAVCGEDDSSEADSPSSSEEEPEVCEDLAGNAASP

Results filed as inconclusive are left out. Active and inactive are the calls of the source. How the source made its calls, unless noted: active means hit-call score of the fitted dose curve at least 0.9, where 1 is the maximum; inactive means score below 0.9.

Chain of E-selectin (Homo sapiens) (P16581 whole entry, looked up): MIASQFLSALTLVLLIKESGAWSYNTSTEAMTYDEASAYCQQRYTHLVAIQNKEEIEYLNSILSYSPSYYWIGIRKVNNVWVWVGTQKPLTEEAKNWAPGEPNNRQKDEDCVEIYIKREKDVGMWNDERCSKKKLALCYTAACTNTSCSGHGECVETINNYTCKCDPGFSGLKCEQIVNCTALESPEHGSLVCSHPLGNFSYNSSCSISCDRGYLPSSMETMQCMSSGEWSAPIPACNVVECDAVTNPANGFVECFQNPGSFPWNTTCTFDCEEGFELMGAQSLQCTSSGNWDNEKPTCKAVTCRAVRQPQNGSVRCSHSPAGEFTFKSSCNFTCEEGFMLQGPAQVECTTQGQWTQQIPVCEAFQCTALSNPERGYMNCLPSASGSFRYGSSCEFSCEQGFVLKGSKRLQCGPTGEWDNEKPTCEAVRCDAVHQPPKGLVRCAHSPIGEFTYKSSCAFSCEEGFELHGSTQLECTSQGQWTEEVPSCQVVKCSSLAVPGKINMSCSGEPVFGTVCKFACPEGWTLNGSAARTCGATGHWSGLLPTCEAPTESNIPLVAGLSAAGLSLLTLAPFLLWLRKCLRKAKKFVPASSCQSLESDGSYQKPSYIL
Chain of human Retinoid X Receptor beta (RXRb), RXRB (gene 6257) (P28702 whole entry, looked up, the tested form may be a part): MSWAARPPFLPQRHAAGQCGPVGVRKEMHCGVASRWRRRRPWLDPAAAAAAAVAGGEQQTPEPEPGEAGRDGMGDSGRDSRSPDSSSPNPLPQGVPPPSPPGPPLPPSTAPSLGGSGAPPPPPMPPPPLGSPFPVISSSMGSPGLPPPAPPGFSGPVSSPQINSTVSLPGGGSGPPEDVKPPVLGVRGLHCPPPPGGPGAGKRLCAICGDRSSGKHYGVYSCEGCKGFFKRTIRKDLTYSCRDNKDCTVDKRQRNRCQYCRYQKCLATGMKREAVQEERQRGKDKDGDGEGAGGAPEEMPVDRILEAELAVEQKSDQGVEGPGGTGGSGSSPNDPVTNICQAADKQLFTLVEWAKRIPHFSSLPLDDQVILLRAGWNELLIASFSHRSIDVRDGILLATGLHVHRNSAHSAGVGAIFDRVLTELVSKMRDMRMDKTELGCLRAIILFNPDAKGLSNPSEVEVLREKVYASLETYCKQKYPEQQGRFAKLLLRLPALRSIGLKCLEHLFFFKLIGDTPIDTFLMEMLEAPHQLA
Chain of Retinoic acid receptor RXR-alpha (Homo sapiens) (P19793 whole entry, looked up, the tested form may be a part): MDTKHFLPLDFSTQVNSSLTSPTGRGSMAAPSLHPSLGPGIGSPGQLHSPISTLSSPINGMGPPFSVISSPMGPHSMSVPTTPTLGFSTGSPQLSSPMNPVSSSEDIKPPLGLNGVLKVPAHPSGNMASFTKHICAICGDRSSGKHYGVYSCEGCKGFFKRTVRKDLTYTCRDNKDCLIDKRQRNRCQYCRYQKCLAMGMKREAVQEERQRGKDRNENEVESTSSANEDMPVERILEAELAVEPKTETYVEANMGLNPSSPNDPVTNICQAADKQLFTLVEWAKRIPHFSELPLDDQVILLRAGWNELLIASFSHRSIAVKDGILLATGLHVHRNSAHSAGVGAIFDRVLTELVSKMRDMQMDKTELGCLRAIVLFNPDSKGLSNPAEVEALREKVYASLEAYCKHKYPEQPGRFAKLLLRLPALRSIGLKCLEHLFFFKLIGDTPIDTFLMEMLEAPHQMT

What is called AC50 is the concentration giving half of the maximal activity seen. As to `CN(C)C=O`, the values for the AC50 in [1] and in assay [2] were 4.99 µM (active) and 0.74 µM (active), respectively. In addition, the outcome in [3], in [4], in assay [5], in [6], in assay [7] and in assay [8] was inactive. The outcome in assay [9] was inactive.
Turning to `CC1=C(/C=C/C(C)=C/C=C/C(C)=C/C(=O)O)C(C)(C)CCC1`, the result in assay [10], in assay [4], in [5], in assay [6], in [8] and in [9] was inactive. Moreover, the AC50 in assay [3] was 20 µM (active); in [7], 19.6 µM (active).
On to `c1ccc2c(c1)Cc1ccccc1-2`, for which the molecule was called inactive in [1], in assay [3], in assay [4], in assay [5], in [6] and in [7]. For the same molecule, the outcome in assay [8] and in assay [9] was inactive. Also, the AC50 in assay [2] was 61.7 µM (active).
In the case of `Oc1cccc(O)c1`, the result in assay [1], in assay [3], in assay [4], in assay [5], in assay [6] and in assay [7] was inactive. Besides, the result in assay [8] and in [9] was inactive.
Turning to `CC(C)(C)CC(C)(C)c1ccc(O)c(-n2nc3ccccc3n2)c1`, the molecule was classed as inactive in assay [2], in assay [10], in [3], in assay [4], in assay [5] and in assay [6]. Besides, the result in assay [7], in assay [8] and in [9] was inactive.
On to `O=C1OC2(c3ccccc31)c1cc(Br)c(O)c(Br)c1Oc1c2cc(Br)c(O)c1Br`, for which the molecule was called inactive in [2] and in assay [10].
`COc1cc(CCC(=O)CC(=O)CCc2ccc(O)c(OC)c2)ccc1O`: the result in assay [2] and in [10] was inactive.
Consider `NC(=O)N1C(=O)C(C(=O)c2cc(Cl)cs2)c2cc(F)c(Cl)cc21` (stereo not given), for which the outcome in assay [1], in assay [10], in assay [3], in assay [6], in [8] and in assay [9] was inactive. Further, the figures for the AC50 in assay [4], in assay [5] and in assay [7] were 7.87 µM (active), 5.16 µM (active) and 13.4 µM (active), respectively.
For the molecule `CCCCC(CC)COC(=O)CCCCC(=O)OCc1ccccc1` (stereo not given), in assay [2], the AC50 was 80.6 µM (active). In addition, the outcome in assay [10], in [3], in assay [4], in assay [5], in assay [6] and in [7] was inactive. Also, the outcome in assay [8] and in [9] was inactive.
As for `CC[C@H](C)[C@@H](C(=O)O)n1sc2ccccc2c1=O`, the result in assay [2], in [10], in assay [3], in assay [4], in [5] and in assay [6] was inactive. For the same molecule, the result in assay [7], in assay [8] and in assay [9] was inactive.
Turning to `Cc1cc(CCN2CCN(c3nsc4ccccc34)CC2)cc2c1NC(=O)CC2(C)C`, the molecule was classed as inactive in [1]. Besides, the AC50 in [3] was 30.9 µM (active); in [4], 30.5 µM (active); in [5] it was 30.7 µM (active); in assay [6], 8.35 µM (active); in assay [7], 10.9 µM (active); in [8], 33.1 µM (active). Further, the AC50 in [9] was 35.8 µM (active).
Take `CN1CCN(c2ccccc2/C=C2\SCCN(c3ccc(Cl)c(Cl)c3)C2=O)CC1`: the outcome in assay [1], in assay [3] and in assay [9] was inactive. For the same molecule, the AC50 in [4] was 30.9 µM (active); in [5] it was 7.36 µM (active); in assay [6], 20 µM (active); in assay [7], 11.3 µM (active); in [8], 3.55 µM (active).
As for `CN1CCC[C@H]1c1cccnc1`, the molecule was called inactive in assay [1], in [10], in assay [3], in [4], in [5] and in assay [6]. For the same molecule, the result in assay [7], in assay [8] and in assay [9] was inactive.
For the molecule `N#C[C@@H]1CC(F)(F)CN1C(=O)CNC1CC2CCC(C1)N2c1ncccn1` (stereo not given in full), the result in [1], in [2], in assay [3], in [4], in [6] and in [9] was inactive. Also, the AC50 was 4.85 µM (active) in [5], 2.58 µM (active) in [7] and 7.55 µM (active) in assay [8].
As to `CCCCC(CC)COC(=O)CCCCC(=O)OCC(CC)CCCC` (stereo not given), the result in assay [1], in [3], in assay [4], in assay [5], in [6] and in assay [7] was inactive. Moreover, the outcome in assay [8] and in [9] was inactive. Also, the AC50 in [2] is 49.1 µM (active).
With `CCCCCCCCCCCCc1ccccc1S(=O)(=O)O`, the outcome in assay [1], in [3], in assay [5], in assay [6], in [7] and in assay [8] was inactive. In assay [9], the result was inactive. Besides, the values for the AC50 in [2] and in assay [4] were 9.1 µM (active) and 14.3 µM (active), respectively.
Take `FC(F)(I)C(F)(F)C(F)(F)C(F)(F)C(F)(F)C(F)(F)I`: the AC50 was 20.5 µM (active) in assay [2] and 30 µM (active) [middle of 5 runs] in assay [4].
Regarding `Oc1cc2ccccc2c2ccccc12`, the molecule was classed as inactive in assay [1] and in assay [2]. In addition, the AC50 in assay [3] was 8.36 µM (active); in assay [4], 17.7 µM (active); in assay [5] it was 10 µM (active); in [6], 7.67 µM (active); in assay [7] it was 6.95 µM (active); in assay [8], 9.59 µM (active). In addition, in assay [9], the AC50 was 11.3 µM (active).
In the case of `CC(C)CCCCCCOC(=O)CCCCC(=O)OCCCCCCC(C)C`, the concentration at half-maximal activity (AC50) in assay [2] is 52.9 µM (active). The molecule was classed as inactive in assay [10], in assay [3], in [4], in [5], in assay [6] and in assay [7]. Further, the outcome in [8] and in [9] was inactive.
For the molecule `CCCOC(=O)c1ccc(O)cc1`, the molecule was called inactive in assay [2], in assay [10], in assay [3], in assay [4], in assay [5] and in assay [6]. Besides, the result in [7], in assay [8] and in [9] was inactive.
